Measurements as given in PubChem BioAssay (NCATS).
Records with an inconclusive call do not appear. Where a call stands in place of a potency, no number is given. A number with no mark means an inactive call. The source made the active and inactive calls. The call rests on the fitted dose curve; in most records, active means well fitted inhibition curve with a large enough effect; inconclusive means small, poorly fitted or top-dose-only effect; inactive means flat fitted curve, though single readings scatter.

tested on: CRL-7250; assay: Cytotoxic Profiling of Annotated Libraries Using Quantitative High-Throughput Screening (AID 1296008); conditions: Five cell lines viability, CellTiter-Glo ATP luminescence, 48-72 h; max response: active compounds read low; further: nearly all actives have a fitted effect of over 60% in size
Procedure, shortened: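 Cells exposed to compounds for 48 or 72 hr at 37 degrees Celsius. Viability read as ATP-coupled luminescence with CellTiter-Glo after 10 min at room temperature.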
Potency means the concentration at half of the fitted maximal effect.

**Q.** How did the outcome turn out when COc1cc(C)[nH]c(=O)c1CNC(=O)c1c(C)n([C@H](C)C2CCOCC2)c2ccccc12 was run?
**A.** inactive

**Q.** How did the outcome turn out when CN1CCC[C@@H]1Cc1c[nH]c2ccc(Nc3ncccc3[N+](=O)[O-])cc12 was run?
**A.** inactive

**Q.** With CC[C@H]1CN2CC[C@H]1C[C@H]2[C@H](O)c1ccnc2ccc(OC)cc12 as the molecule, how does the outcome read?
**A.** inactive

**Q.** For C=C[C@H]1[C@H](O[C@@H]2O[C@H](CO)[C@@H](O)[C@H](O)[C@H]2O)OC=C2C(=O)OCC[C@H]21, which max response is on record?
**A.** -1.15%

**Q.** How did the outcome turn out when Clc1ccc(OCC2=NCCN2)cc1Cl was run?
**A.** inactive

**Q.** Which Potency does the source give for COC1C(O)C(C)OC(OC2C(CO)O[C@@H](O[C@@H]3CC4CCC5C(CC[C@]6(C)[C@@H](C7=CC(=O)OC7)CC[C@]56O)[C@@]4(C)[C@H](O)C3)C(O)C2O)C1O (stereo partly drawn) here?
**A.** 485 nM (active)

**Q.** For CN(C)CCc1c[nH]c2ccc(CN3CCN(C)S3(=O)=O)cc12, which max response is on record?
**A.** 3.29%

**Q.** With CO[C@@H]1[C@H](O)[C@@H](O[C@@H]2C[C@H]3CC[C@@H]4C(CC[C@]5(C)[C@@H](C6=CC(=O)OC6)CC[C@]45O)[C@@]3(C)[C@H](O)C2)O[C@H](C)[C@@H]1O[C@@H]1O[C@H](CO)[C@@H](O)[C@H](O)[C@H]1O (stereo partly drawn) as the molecule, how does the Potency read?
**A.** 109 nM (active)

**Q.** With COc1cc(C(=O)O[C@H]2[C@@H]3C=CO[C@@H](O[C@@H]4O[C@H](CO)[C@@H](O)[C@H](O)[C@H]4O)[C@@H]3[C@@]3(CO)O[C@@H]23)ccc1O as the molecule, how does the max response read?
**A.** -1.79%

**Q.** With COC1C(O)C(OC2CCC3(C=O)C(CCC4C3CCC3(C)C(C5=CC(=O)OC5)CCC43O)C2)OC(C)C1OC1OC(CO)C(O)C(O)C1O (stereo not drawn) as the molecule, how does the Potency read?
**A.** 172 nM (active)

**Q.** CN(C(=O)Cc1ccccc1)C(CN1CCCC1)c1ccccc1 (stereo not drawn) was tested. Which max response did it give?
**A.** 0.97%

**Q.** How did the max response turn out when C=CC(C)(C)c1[nH]c2cccc3c2c1C[C@@H]1[C@@H]3[C@@H](OC(C)=O)[C@H](C)CN1C was run?
**A.** -2.45%

**Q.** For CCN1C[C@]2(COC(=O)c3ccccc3N3C(=O)C[C@H](C)C3=O)CC[C@H](OC)[C@@]34[C@@H]5C[C@H]6[C@H](OC)[C@@H]5[C@](O)(C[C@@H]6OC)[C@](O)([C@@H](OC)[C@H]23)[C@@H]14, which max response is on record?
**A.** -0.686%

**Q.** How did the max response turn out when CC(N)Cc1c[nH]c2ccccc12 (stereo not drawn) was run?
**A.** -5.98%

**Q.** Which outcome does the source give for COC(=O)C12C(=O)C(C)(O)C(=O)C1(C)C(C)=CC1C34CCC(OC3=O)C(C)(CO)C4CCC12C (stereo not drawn) here?
**A.** inactive

**Q.** COC1CC(O[C@H]2CC[C@]3(C=O)C4CC[C@]5(C)[C@@H](C6=CC(=O)OC6)CC[C@]5(O)[C@@H]4CC[C@]3(O)C2)OC(C)C1O[C@@H]1O[C@H](CO)[C@@H](O)[C@H](O)[C@H]1O (stereo partly drawn) was tested. Which Potency did it give?
**A.** 96.8 nM (active)

**Q.** With CO[C@H]1[C@H](O)[C@H](O[C@H]2CC[C@]3(C)C4CC[C@]5(C)[C@H](C6=CC(=O)OC6)CC[C@]5(O)C4CC[C@@H]3C2)O[C@@H](C)[C@@H]1O (stereo partly drawn) as the molecule, how does the Potency read?
**A.** 25.2 nM (active)

**Q.** Which outcome does the source give for CN1C(=O)N(c2ccc(C#N)c(C(F)(F)F)c2)C(=O)[C@]1(CO)c1ccccc1 here?
**A.** inactive

**Q.** With O=C(O)c1ccnc2cc(C(OCCN3CCCCC3)c3ccccc3Cl)[nH]c12 (stereo not drawn) as the molecule, how does the outcome read?
**A.** inactive

**Q.** Which outcome does the source give for CN[C@H]1[C@H](O)[C@H](O[C@@H]2[C@@H](O)[C@H](O[C@H]3O[C@H]([C@H](C)O)[C@@H](O)[C@H](O)[C@H]3N)[C@@H](N)C[C@H]2N)OC[C@@]1(C)O here?
**A.** inactive

**Q.** COC1CC(OC2CCC3(C)C(CCC4C3CCC3(C)C(C5=CC(=O)OC5)C(OC(C)=O)CC43O)C2)OC(C)C1OC1OC(CO)C(O)C(O)C1O (stereo not drawn) was tested. Which Potency did it give?
**A.** 544 nM (active)

**Q.** With CC1=C2C(=O)C3[C@@H](CC=C4C[C@@H](O)CC[C@@]43C)[C@@H]2CC[C@]12O[C@@H]1C[C@H](C)CN[C@H]1[C@H]2C (stereo partly drawn) as the molecule, how does the outcome read?
**A.** inactive

**Q.** How did the outcome turn out when C[C@H]1C(=O)O[C@H]2[C@H](O)[C@]34C5OC(=O)[C@]3(O[C@@H]3OC(=O)[C@H](O)C34[C@H](C(C)(C)C)[C@H]5O)C12O (stereo partly drawn) was run?
**A.** inactive

**Q.** COc1cc2c(cc1OC)[C@@]13CCN4CC5=CCO[C@H]6CC(=O)N2[C@H]1[C@H]6[C@H]5C[C@H]43 was tested. Which max response did it give?
**A.** -0.912%

**Q.** COc1ccccc1CN[C@H]1C2CCN(CC2)[C@H]1C(c1ccccc1)c1ccccc1 was tested. Which outcome did it give?
**A.** inactive

**Q.** With Cc1cccc(NC(=O)N[C@@H]2N=C(c3ccccc3)c3ccccc3N(C)C2=O)c1 as the molecule, how does the outcome read?
**A.** inactive

**Q.** COC1CC(=O)C23C(=O)NC(CC(C)C)C2C(C)=C(C)C(OO)C3/C=C(\C)CCC(O)C1O (stereo not drawn) was tested. Which outcome did it give?
**A.** inactive

**Q.** How did the outcome turn out when OC1(c2ccc(Cl)cc2)c2ccccc2C2=NCCN21 (stereo not drawn) was run?
**A.** inactive
